# Results: PubChem BioAssay (NCI)
# The panel holds about 83,000 compounds, 20% with a hit somewhere; the sample as a whole holds those more often.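 Percent growth is the endpoint: 0 to 100 indicates growth inhibition (40 means 60% inhibition), 0 means no net growth, and negative values indicate cell death.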 Values without a mark were called inactive. Activity calls are given as the source filed them. The calls were made as follows: active = growth percent below 10; inactive = the rest.
# Tests used:
# Test in all cases: NCI-60 one-dose screen, 48 h (100 = growth as untreated, 0 = no growth, -100 = all killed)
# Conditions in all cases: 10 µM unless noted
# NCI-H23 lung = system: NCI-H23 lung
# NCI-H226 lung = system: NCI-H226 lung
# NCI-H322M lung = system: NCI-H322M lung
# HOP-62 NSCLC = system: HOP-62 NSCLC
# NCI-H460 lung = system: NCI-H460 lung
# HOP-92 NSCLC = system: HOP-92 NSCLC
# NCI-H522 lung = system: NCI-H522 lung
# A549/ATCC NSCLC = system: A549/ATCC NSCLC
# 786-0 renal = system: 786-0 renal
# COLO 205 colon = system: COLO 205 colon
SMILES,growth (NCI-H23 lung),growth (NCI-H226 lung),growth (NCI-H322M lung),growth (HOP-62 NSCLC),growth (NCI-H460 lung),growth (HOP-92 NSCLC),growth (NCI-H522 lung),growth (A549/ATCC NSCLC),growth (786-0 renal),growth (COLO 205 colon)
NCCNc1ccc([N+](=O)[O-])cc1,112%,99.5%,112%,104%,111%,98.9%,94.9%,108%,99.5%,120%
CCOc1ccc(-c2cc(C3(S(=O)(=O)c4ccc(C)cc4)CC=CC3)on2)cc1,73.2%,47.7%,96.4%,85.9%,91.1%,86.1%,70.6%,92.8%,102%,95.5%
O=C1c2ccccc2C(=O)c2cc(Cn3c[n+](Cc4ccc5ccccc5c4)c4ccccc43)ccc21,56.5%,63.9%,75.4%,76.2%,63.4%,15.6%,34.1%,91%,61.2%,24.4%
Cc1ccc2c(c1)CC(O)CC1C(=O)N(CCO)CC(=O)N21 (stereo not given),99.3%,95.9%,105%,101%,109%,124%,82.5%,76.6%,104%,110%
COc1cc(C2=Nc3c(N)nc(N)nc3NC(c3cccc(Nc4ccnc5cc(C(F)(F)F)ccc45)c3)C2)cc(OC)c1OC (stereo not given),79.5%,89.5%,86.9%,86.3%,72.5%,47.9%,97.1%,73.6%,61%,70.5%
COc1ccc(C(=O)/C=C/c2ccc(Cl)cc2)cc1S(N)(=O)=O,87.8%,84.3%,29.1%,53.6%,65.8%,-26.6% (active),56.9%,54.5%,-30.7% (active),60.6%
CN1CCN(Cc2ccc(NC(=O)c3cncc(C#Cc4cnc(N)c5ncccc45)c3)cc2Cl)CC1,57.3%,56.5%,116%,89.8%,3.07% (active),75.6%,85.2%,74.7%,-78.2% (active),70.3%
O=C(c1ccc(F)cc1)C1CCN(CCn2c(=O)[nH]c3ccccc3c2=O)CC1,99.6%,97.8%,105%,108%,122%,87.8%,82.9%,107%,97%,103%
O=c1c(Cc2ccc(F)cc2)cc(-c2ccccc2)nn1C/C(=N/O)c1ccccc1,49%,57.1%,70%,62.7%,37.4%,42.6%,42.6%,24.2%,69.2%,47.9%
Cc1[nH]c(C2CC(c3ccc(C(F)(F)F)c(F)c3)=NN2C)c(C)c1C(=O)NCC(F)(F)F (stereo not given),95.4%,93.3%,92.7%,106%,101%,114%,88.9%,95.5%,109%,114%
Cc1ccc(-c2nn(CC(=O)N3CCOCC3)c(N)c2C#N)cc1,100%,102%,110%,108%,106%,111%,101%,95.8%,100%,122%
CCCNNC(=O)c1ccc(CNC(=O)/C=C/c2ccccc2)cc1,50.3% [2.5 µM],73.4% [2.5 µM],34.5% [2.5 µM],20.3% [2.5 µM],40.2% [2.5 µM],25.6% [2.5 µM],38.3% [2.5 µM],34.8% [2.5 µM],33.1% [2.5 µM],-16.5% [2.5 µM] (active)
CCOC(=O)CSc1nc2sc3c(c2c(=O)n1-c1ccccc1)CCCCC3,96.2%,93%,108%,97.6%,110%,104%,80.4%,104%,109%,119%
C=C(CNCCc1ccc(O)cc1)[C@@H]1CC[C@]2(CO)CC[C@]3(C)[C@H](CC[C@@H]4[C@@]5(C)CCC(N)C(C)(C)[C@@H]5CC[C@]43C)[C@@H]12 (stereo not given in full),-66.5% (active),87.6%,-53.7% (active),-74.7% (active),-86.7% (active),-78.8% (active),-64.8% (active),-66.6% (active),-87.3% (active),-72.2% (active)
[2H]C([2H])([2H])Oc1ccc(/C=C/C(=O)/C=C(/C=C/c2ccc(OC([2H])([2H])[2H])c(OC([2H])([2H])[2H])c2OC([2H])([2H])[2H])OB(F)F)c(OC([2H])([2H])[2H])c1OC([2H])([2H])[2H],59.5%,88.5%,97.7%,85.7%,91.7%,74.1%,45.9%,84.2%,70.9%,43.6%
O=C(Nc1ncc(Cc2ccc(Cl)cc2)s1)C1=NCCCCN1,99%,99.7%,94.9%,108%,106%,119%,82.1%,109%,107%,110%
COc1cccc(/C=C2\CCc3ccccc3C2=O)c1,83.6%,93.6%,98%,88.4%,96.6%,64.3%,62.9%,85.1%,81.4%,112%
Nc1n[nH]c2cccc(C#Cc3cccc(C(=O)Nc4ccc(Cl)c(C(F)(F)F)c4)c3)c12,59.1%,36%,77%,67.5%,64.3%,20.1%,30.9%,71.3%,76.6%,29.3%
C[C@H]1c2ccccc2CN1CCCOc1cc2c(cc1OCC1CC1)C1(CCCC1)C(N)=N2,67.2%,53.1%,89.7%,82%,38.5%,23.2%,73.7%,74.1%,56.4%,-66.4% (active)
COc1cc2nc3cc([N+](=O)[O-])ccc3c(NCCCNCCO)c2cc1OC,-29.1% (active),-39.5% (active),-27.7% (active),-60.6% (active),-39% (active),-46.4% (active),-52% (active),-26.6% (active),-39.2% (active),-76.2% (active)
CCCCC1=C(Br)C(=O)c2ncccc2C1=O,95%,97.8%,100%,91.3%,105%,46.2%,74.3%,94.8%,93.3%,-6.16% (active)
N#Cc1nn(-c2ccccn2)c(N)c1C#N,105%,106%,107%,97.1%,106%,101%,67.4%,97.5%,98%,106%
COc1cc(C)cc(-c2c(-c3cc(N4CC(O)C4)nc(-c4cccnc4)n3)cnn2C)c1,77.9%,91.5%,101%,111%,90.8%,74.7%,86.5%,84.9%,81.6%,104%
Nc1nc(Nc2ccc([N+](=O)[O-])cc2O)nc(C(Cl)(Cl)Cl)n1,80.1%,90.2%,96.9%,80%,90.2%,49.4%,10.9%,82.4%,97.1%,107%
CC(=O)/C(Br)=C/c1ccc(Br)o1,68.4%,85.4%,102%,137%,105%,33.8%,55.7%,102%,5.9% (active),73.8%
Oc1cccc2c1NCCC2,13.6%,32.8%,38.3%,25.1%,5.35% (active),-16.6% (active),-2.3% (active),12.9%,26.6%,38.6%
